# Luciferase inh: blocks purified firefly luciferase enzyme activity | P08659 | purified P. pyralis luciferase, luminescence, biochemical | Potency, µM (highest dose often 115 µM), usual class: inhibitors | hit rate 2.5% among 76,000; further: nearly all actives have a fitted effect of over 65% in size
#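 FLuc 10nM, D-luciferin 10uM, ATP 10uM, Mg acetate 10mM, Tris acetate pH 7.5, Tween/BSA; cpd qHTS; enzyme added last; CCD luminescence.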
# NPR1 antag: human Npr1 receptor antagonism; P16066; HEK293 hNpr1 GloSensor cGMP, ANP-stimulated luminescence; Potency, µM (titrated, usually from 46.3 µM), for the others: at the highest dose activity change, negative = inhibition, actives largely listed as inhibitors; hit rate 1.6% among 76,000; AID 1347048; calls by dose curve; further: nearly all actives have a fitted effect of over 60% in size
#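 HEK293 cells stably expressing human Npr1 and cGMP GloSensor pGS-40F, loaded 2 h with 2% GloSensor reagent, given compound 30 min at room temperature. Luminescence read before and 20 min after 0.1 nM hNppA.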
# HEK293 tox: HEK 293 cell cytotoxicity. AID 1345083. Potency, µM (doses to about 115 µM), without a hit: at the highest dose activity change, negative = cytotoxicity, most hits filed as inhibitors. hit rate 6.6% among 94,000. HEK 293 viability, ATP luminescence (CellTiter-Glo), 48-72 h; further: nearly all actives have a fitted effect of over 60% in size
#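 qHTS cytotoxicity; HEK 293, 250 cells/well; compound pinned; 48 or 72 hr, 37 degree Celsius, 5% CO2, 95% humidity; CellTiter-Glo, 10 min RT; luminescence (ATP).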
# GPT2 inhibitor: inhibitors of human GPT2 alanine aminotransferase. Q8TD30. Recombinant GPT2, coupled pyruvate oxidase/HRP Amplex Red fluorescence. Potency, µM (doses to about 57.7 µM), without a hit: top-dose activity change, negative = inhibition, usual class: inhibitors. hit rate 0.25% among 100,000. AID 1671188; further: nearly all actives have a fitted effect of over 60% in size
# Target sequence (Q8TD30 whole entry, looked up): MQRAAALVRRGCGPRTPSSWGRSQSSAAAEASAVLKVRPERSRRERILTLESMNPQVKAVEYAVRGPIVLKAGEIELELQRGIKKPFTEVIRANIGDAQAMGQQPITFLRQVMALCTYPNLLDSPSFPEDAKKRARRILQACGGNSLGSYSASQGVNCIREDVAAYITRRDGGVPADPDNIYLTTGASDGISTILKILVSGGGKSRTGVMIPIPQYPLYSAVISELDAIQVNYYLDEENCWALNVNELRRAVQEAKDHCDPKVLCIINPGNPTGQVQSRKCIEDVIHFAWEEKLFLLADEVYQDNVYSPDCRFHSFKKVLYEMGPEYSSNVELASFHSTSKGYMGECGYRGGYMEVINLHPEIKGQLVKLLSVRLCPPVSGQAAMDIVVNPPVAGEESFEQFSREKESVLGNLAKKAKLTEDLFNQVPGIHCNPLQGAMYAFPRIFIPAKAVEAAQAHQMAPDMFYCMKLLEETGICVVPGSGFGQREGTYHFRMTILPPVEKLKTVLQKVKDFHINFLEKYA
#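 Recombinant GPT2 (10ng/uL) with 250uM a-KG and 2mM L-alanine, 30 min at room temperature, in HEPES pH 7.5 buffer. Pyruvate detected by pyruvate oxidase/HRP/Amplex Red fluorescence after 30 min in the dark; AOA (50uM) as positive control.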
# NIH3T3 tox: kills NIH 3T3 cells | Potency, µM (doses to about 96.7 µM), inactives show at the top dose activity change, negative = cytotoxicity, hits mostly inhibitors | hit rate 4.3% among 94,000 | NIH 3T3 viability, CellTiter-Glo ATP luminescence, 48-72 h | AID 1345082; further: nearly all actives have a fitted effect of over 55% in size
#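 First NIH 3T3 cells are plated at 400 cells/well; next compound is pinned in; then plates incubate 48 or 72 hr at 37 °C; finally CellTiter-Glo is added and luminescence read after 10 min.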
# Numbers without * were called inactive; i = inactive; ? = inconclusive; / = no result given; [ ] = dose if it differs, or a comment. An excerpt weighted towards active compounds, which were near 10% of everything screened. Unless noted, the call rests on the fitted dose curve; in most records, active means well fitted curve in the direction sought with a large enough effect; inconclusive means small, poorly fitted or top-dose-only effect, or another doubt; inactive means no such curve, though single readings can be large; an effect the other way counts as inactive or inconclusive. On the % scale 0 is the no-effect control and ±100 the full control effect; potency means the concentration at half of the fitted maximal effect.
SMILES,Luciferase inh,NPR1 antag,HEK293 tox,GPT2 inhibitor,NIH3T3 tox
O=C(c1cc(-c2ccccc2)n[nH]1)N1CCc2c(nc(-c3ccccc3)[nH]c2=O)C1,?,-5%,?,-3%,?
O=C(c1cccc2[nH]ccc12)N1CC(Oc2cccc(-c3nc(-c4ccccc4)no3)c2)C1,?,1%,35µM*,i,?
Cc1nn(-c2ccccc2)c(C)c1CN1CCC2(CC1)Cc1ccccc1CNC2=O,/,/,-26%,2%,-7%
COc1ccc(CNC[C@H]2Cn3cc(-c4ccccc4)nc3CO2)cc1,i,2%[70.6 µM],?,3%[88.5 µM],?
CN(C)Cc1cc(C[C@@H]2C[C@H](NC(=O)Nc3ccc(F)cc3)C2(C)C)no1,i,-20%[70.6 µM],?,-2%[88.5 µM],?
C[C@@H]1C(=O)O[C@H]2[C@H]1CC[C@@]1(C)Cc3sc(Nc4ccc(O)cc4)nc3[C@@H](C)[C@H]21,?,?,35µM*,?,63µM*
O=C(NCc1nc(-c2cccc(F)c2)c(-c2ccccn2)[nH]1)N1CCCC1,i,5%,50µM*,-7%,?
O=C(COc1ccccc1)Nc1ccc([C@@H](O)[C@H]2COCC(=O)N2Cc2ccc(C(F)(F)F)cc2)cc1,i,?,40µM*,-9%,?
COc1ccccc1-c1ccc(CN2CCCCC2C(=O)N2CCCC2)cc1 (stereo not given),/,/,?,-9%,?
CCn1cc(S(=O)(=O)NCC(=O)N2CCCCCNC(=O)CC2c2ccccc2)cn1 (stereo not given),i,0%,i,4%,i
N[C@@H]1CC[C@H](C(=O)N2CCC(Oc3cccc(C(F)(F)F)c3)CC2)C1,i,3%,45µM*,-1%,?
COc1ccc(C)cc1NC(=O)Cn1cccc1-c1nc(-c2ccccc2)no1,i,-12%,?,i,-12%
Cc1ccc(C(=O)NCCn2ccn3nc(-c4cc(C)ccc4C)cc3c2=O)cc1,i,-7%,?,i,-17%
COC1C(=O)N(c2cccc(F)c2)C12CCN(C(=O)c1cc(C)n(C)n1)CC2 (stereo not given),/,/,-8%,-1%,-10%
CCN1c2cc(C(=O)Nc3ccc4c(c3)CCC4)ccc2C(=O)N2CCCCC21 (stereo not given),?,1%,22µM*,i,13µM*
O=C(NCc1cccnc1)[C@@H]1C[C@@H](c2ccc(F)cc2)N(Cc2ccccc2)C1,i,1%[70.6 µM],?,i,?
Cc1ccccc1NC(=O)Cc1c[nH]c2ncc(-c3cnn(C)c3)cc12,i,0%[70.6 µM],?,-9%[88.5 µM],22µM*
O=C(NC1CCN(c2cc(-c3ccc(F)cc3)[nH]n2)C1)c1c[nH]c2ccccc12 (stereo not given),i,-23%,40µM*,?,32µM*
Cc1ccc(NC(=O)CN2C(=O)NC(c3ccc(Cl)cc3)C3=C2COC3=O)c(C)c1 (stereo not given),i,-20%,?,0%,?
O=C(NCCc1cnc[nH]1)c1ccc(-c2ncc3cnc(-c4cccc(F)c4)cn23)cc1,i,2%[70.6 µM],89µM*,-5%[88.5 µM],50µM*
CSc1ncccc1C(=O)NC1CCCN(CCCc2ccccc2)C1 (stereo not given),i,13%,-11%,-14%,-17%
Cc1cc(-c2cc3c(cn2)CN(CC2CCOC2)CCN3)ccn1 (stereo not given),?,4%[70.6 µM],-30%[172 µM],i,?
O=C(NCC(F)F)C1CCCN(Cc2cccc(-c3ccc(F)cc3F)c2)C1 (stereo not given),/,/,?,-10%,?
COc1ccc(NC(=O)c2ccc3c(c2)OCCN(CCC(C)C)C3)cn1,i,?,?,1%[88.5 µM],?
C=CCn1cc2c3c(cccc31)[C@H](CC(C)C)N[C@H](C(=O)NCCCN1CCCC1=O)C2,i,1%,40µM*,?,?
SMILES,Luciferase inh,NPR1 antag,HEK293 tox,GPT2 inhibitor,NIH3T3 tox
CC(C)C(=O)Nc1ccc(C2(C(=O)NCc3ccc(F)c(Cl)c3)CCC2)cc1,i,-2%,79µM*,-5%,35µM*
COc1ccc([C@H](Cc2ccncc2)c2ccccc2)cc1OC1CCCC1,/,/,/,1%,/
NC[C@@H]1O[C@H](c2ccccc2)Cc2c1ccc(O)c2O,/,/,/,20µM*,/
Cc1nn2c(c1-c1ccccc1Oc1ccccc1)N(C(=O)C1CCC1)CCC2,i,-5%[70.6 µM],89µM*,-11%[88.5 µM],?
O=C1CC2CCN([S+](=O)([O-])C3CCCC3)CC2CCN1 (stereo not given),/,/,i,-1%,i
Cc1noc(C)c1-c1cc2cc(CN(C)C)oc2c(Nc2cccnc2)n1,i,-1%[70.6 µM],71µM*,0%[88.5 µM],25µM*
C#CCNC(=O)C1CCCCN1Cc1ccc(-c2ccsc2)cc1 (stereo not given),/,/,40µM*,-4%,-39%
Cc1cc(C(=O)NCCc2noc(-c3cccnc3)n2)nn1C,i,-4%,-1%,i,-5%
COc1ccc(CC(=O)Nc2ccc([C@H]3OCC(=O)N(Cc4cccnc4)[C@@H]3CO)cc2)cc1,i,-1%,-16%,i,-14%
Cc1nn(-c2ccccc2)c2c1C(C)N(C1CCN(C(=O)c3cccc(Cl)c3)C1)C2=O (stereo not given),/,/,22µM*,/,32µM*
O=C1NC(=NC2CCCCC2)C2(CCCN(Cc3cccnc3)C2)N1c1cc(F)cc(F)c1 (stereo not given),/,/,-10%,0%,11µM*
CC1=NS(=O)(=O)N(Cc2ccccc2)C=C1C(=O)OCc1noc(CC2CCCCC2)n1,i,?,?,2%,?
Cc1ccc(S(=O)(=O)N(C)C2CCOc3ccccc32)cc1 (stereo not given),i,-3%[70.6 µM],100µM*,-17%[88.5 µM],?
Cc1ccsc1-c1[nH]nc2ncc(-c3ccccc3)nc12,i,-11%[70.6 µM],?,?,?
Cn1cc(CN2Cc3c(cc(N4CCOCC4)nc3-c3cccc(F)c3)C2=O)cn1,i,-23%[70.6 µM],89µM*,i,?
COc1ccc(NC(=O)c2ccc3oc(-c4cccnc4OC)nc3c2)cc1,/,/,?,i,-22%[138 µM]
Cn1cnc(S(=O)(=O)N2C[C@@H](F)C[C@H]2C(=O)N2CCCCC2)c1,i,-4%,-1%,i,4%
COc1ccc(-c2cnc(Nc3ccc(CN4CCN(C)CC4)cc3)c3c2CCO3)cn1,?,-15%[70.6 µM],?,i,28µM*
COCCNC(=O)C1CCCN(Cc2cccc(-c3ccccc3OC)c2)C1 (stereo not given),/,/,?,-3%,?

# Compound activity as filed in PubChem.
